Results on 3 compounds are retold here after PubChem BioAssay (EPA / NIEHS).

Active and inactive are the calls of the source. How the source made its calls: active means hit-call score of the fitted dose curve at least 0.9, where 1 is the maximum; inactive means score below 0.9.

Holding throughout (conditions): mRNA level, 48 h; actives raise or lower the signal
Read-out in assay [1]: Bcl-2 (BAX) gene, BAX (gene 581)
In words: LTEA_HepaRG_BAX: Life Technologies and Expression Analysis (LTEA) Assay for Bcl-2 (BAX) gene using HepaRG (AID 2283470). The method, boiled down:
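HepaRG (human liver), 48 h exposure, duplicate wells. 8-pt curve, half-log from 100 uM, 0.5% DMSO. BAX transcript by TaqMan qRT-PCR; ACTB/GAPDH/POLR2A normalization; gain or loss vs DMSO baseline.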

Read-out in assay [2]: adenosine kinase (ADK) gene, ADK (gene 132)
Kind of assay: LTEA_HepaRG_ADK: Life Technologies and Expression Analysis (LTEA) Assay for adenosine kinase (ADK) gene using HepaRG (AID 2283471). The method, boiled down:
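ADK expression quantified by qRT-PCR, normalised to three housekeeping genes, after 48 h exposure of HepaRG cells to eight concentrations (top 100 uM, half-log steps, duplicate, 0.5% DMSO). Up- or down-regulation fitted relative to vehicle.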

Read-out in assay [3]: Alpha-fetoprotein (AFP) gene, AFP (gene 174)
Kind of assay: LTEA_HepaRG_AFP: Life Technologies and Expression Analysis (LTEA) Assay for Alpha-fetoprotein (AFP) gene using HepaRG (AID 2283472). The method, boiled down: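 HepaRG, single lot; 48 h post-plating -> serum-free induction medium; cpd 8-pt, 100 uM top, half-log, 0.5% DMSO, duplicate, 48 h. RNA -> qRT-PCR AFP, norm ACTB/GAPDH/POLR2A. Bidirectional fit vs DMSO.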

Read-out in assay [4]: Apoptosis regulator Bcl-2 (Homo sapiens) (UniProt P10415)
Kind of assay: LTEA_HepaRG_BCL2: Life Technologies and Expression Analysis (LTEA) Assay for Bcl-2 gene using HepaRG (AID 2283475). A digest of the protocol:
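HepaRG, plated 48 h then switched to serum-free induction medium; dosed 48 h, 8 conc. (max 100 uM, half-log steps), duplicate, 0.5% DMSO. Lysis in RLT, RNA isolated, TaqMan qRT-PCR for BCL2; ACTB/GAPDH/POLR2A normalisation; bidirectional fit vs DMSO.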

Read-out in assay [5]: Bcl-2 (BID) gene, BID (gene 637)
Kind of assay: LTEA_HepaRG_BID: Life Technologies and Expression Analysis (LTEA) Assay for Bcl-2 (BID) gene using HepaRG (AID 2283476). The method, boiled down: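 Transcript levels of BID, measured by qRT-PCR and normalized to three housekeeping genes, were fitted bidirectionally against DMSO controls. Cells were HepaRG, dosed 48 h at up to 100 uM.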

Read-out in assay [6]: Caspase-3 (Homo sapiens) (UniProt P42574)
Kind of assay: LTEA_HepaRG_CASP3: Life Technologies and Expression Analysis (LTEA) Assay for cysteine-aspartic acid protease (CASP3) using HepaRG (AID 2283477). A digest of the protocol:
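Differentiated HepaRG cells, plated 48 h, were treated in duplicate in serum-free induction medium for 48 h with eight half-log concentrations up to 100 uM in 0.5% DMSO. CASP3 mRNA measured by qRT-PCR, normalized to ACTB, GAPDH, POLR2A.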

Read-out in assay [7]: Cytochrome P450 (CYP24A1), CYP24A1 (gene 1591)
Kind of assay: LTEA_HepaRG_CYP24A1: Life Technologies and Expression Analysis (LTEA) Assay for Cytochrome P450 (CYP24A1) using HepaRG (AID 2283478). A digest of the protocol: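 HepaRG cells plated 48 h, then exposed in duplicate in serum-free induction medium for 48 h to 8-point half-log series from 100 uM in 0.5% DMSO. CYP24A1 mRNA by Fluidigm qRT-PCR, normalized to ACTB, GAPDH, POLR2A; bidirectional fit versus DMSO.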

Read-out in assay [8]: Cytochrome P450 (CYP1A2), CYP1A2 (gene 1544)
Kind of assay: LTEA_HepaRG_CYP1A2: Life Technologies and Expression Analysis (LTEA) Assay for Cytochrome P450 (CYP1A2) using HepaRG (AID 2283479). A digest of the protocol:
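Differentiated human HepaRG cells in serum-free induction medium exposed 48 hours in duplicate to 8 half-log concentrations from 100 uM, 0.5% DMSO. CYP1A2 mRNA quantified by qRT-PCR, normalized to ACTB, GAPDH and POLR2A; bidirectional fitting versus DMSO.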

Read-out in assay [9]: cysteine-aspartic acid protease (CASP8), CASP8 (gene 841)
In words: LTEA_HepaRG_CASP8: Life Technologies and Expression Analysis (LTEA) Assay for cysteine-aspartic acid protease (CASP8) using HepaRG (AID 2283480). The method, boiled down: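 Differentiated HepaRG cells in serum-free induction medium, 48 h exposure, eight-point half-log series from 100 uM in 0.5% DMSO, duplicates. CASP8 mRNA by qRT-PCR, normalized to ACTB, GAPDH, POLR2A; bidirectional fit versus DMSO.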

Read-out in assay [10]: Cytochrome P450 (CYP2B6), CYP2B6 (gene 1555)
In words: LTEA_HepaRG_CYP2B6: Life Technologies and Expression Analysis (LTEA) Assay for Cytochrome P450 (CYP2B6) using HepaRG (AID 2283481). A digest of the protocol:
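Differentiated human HepaRG cells in serum-free induction medium, dosed in duplicate for 48 h over 8 half-log concentrations topping at 100 uM (0.5% DMSO). CYP2B6 mRNA measured by TaqMan qRT-PCR, normalized to ACTB, GAPDH, POLR2A; bidirectional fit versus DMSO.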

Read-out in assay [11]: Cytochrome P450 2C19 (Homo sapiens) (UniProt P33261)
Kind of assay: LTEA_HepaRG_CYP2C19: Life Technologies and Expression Analysis (LTEA) Assay for CYP2C19 using HepaRG (AID 2283482). A digest of the protocol:
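Differentiated HepaRG cells in serum-free induction medium exposed 48 h in duplicate, 8 concentrations from 100 uM by half-log steps in 0.5% DMSO. CYP2C19 mRNA measured by TaqMan qRT-PCR, normalized to ACTB, GAPDH, POLR2A. Bidirectional fit versus DMSO.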

Read-out in assay [12]: CYP2C8 (gene 1558)
Kind of assay: LTEA_HepaRG_CYP2C8: Life Technologies and Expression Analysis (LTEA) Assay for CYP2C8 using HepaRG (AID 2283483). A digest of the protocol: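 Differentiated HepaRG cells in serum-free induction medium exposed 48 h in duplicate to 8 half-log concentrations from 100 uM in 0.5% DMSO. CYP2C8 mRNA by qRT-PCR normalized to ACTB, GAPDH, POLR2A; bidirectional fit versus DMSO.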

Read-out in assay [13]: CYP2C9 (gene 1559)
Kind of assay: LTEA_HepaRG_CYP2C9: Life Technologies and Expression Analysis (LTEA) Assay for CYP2C9 using HepaRG (AID 2283484). A digest of the protocol:
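Differentiated human HepaRG cells in serum-free induction medium were exposed 48 h to chemicals in 8-point half-log series from 100 uM (0.5% DMSO), in duplicate. CYP2C9 mRNA was measured by qRT-PCR, normalized to ACTB/GAPDH/POLR2A, with bidirectional fitting versus DMSO.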

Read-out in assay [14]: CYP2E1 (gene 1571)
Kind of assay: LTEA_HepaRG_CYP2E1: Life Technologies and Expression Analysis (LTEA) Assay for CYP2E1 using HepaRG (AID 2283485). The method, boiled down: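 Human liver line HepaRG, plated 48 h, then serum-free induction medium + chemical x 48 h; 8-pt CRC from 100 uM, half-log, 0.5% DMSO, n=2. Readout: CYP2E1 mRNA qRT-PCR vs ACTB/GAPDH/POLR2A; bidirectional fit vs DMSO.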

Read-out in assay [15]: CYP4A11 (gene 1579)
In words: LTEA_HepaRG_CYP4A11: Life Technologies and Expression Analysis (LTEA) Assay for CYP4A11 using HepaRG (AID 2283486). The method, boiled down: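 Differentiated HepaRG cells, 48 h after plating, exposed in duplicate for 48 h to 8 half-log concentrations up to 100 uM in 0.5% DMSO in serum-free induction medium. CYP4A11 mRNA measured by TaqMan qRT-PCR, normalized to ACTB, GAPDH and POLR2A.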

Read-out in assay [16]: DNA damage-inducible transcript 3 (DDIT3), DDIT3 (gene 1649)
Kind of assay: LTEA_HepaRG_DDIT3: Life Technologies and Expression Analysis (LTEA) Assay for DNA damage-inducible transcript 3 (DDIT3) using HepaRG (AID 2283488). The method, boiled down: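 HepaRG plated 48 h, switched to serum-free induction medium, dosed 48 h (100 uM top, half-log, 8 pts, 0.5% DMSO, n=2); RNA isolated; DDIT3 by qRT-PCR; bidirectional curve fit vs DMSO.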

Read-out in assay [17]: Pro-epidermal growth factor (Homo sapiens) (UniProt P01133)
In words: LTEA_HepaRG_EGF: Life Technologies and Expression Analysis (LTEA) Assay for Epidermal growth factor (EGF) using HepaRG (AID 2283489). The method, boiled down:
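HepaRG cells (~100,000/well, 48 h pre-culture) exposed in duplicate for 48 h in serum-free induction medium to 8 half-log concentrations up to 100 uM in 0.5% DMSO. EGF mRNA by qRT-PCR, normalized to ACTB/GAPDH/POLR2A; bidirectional fit versus DMSO.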

Read-out in assay [18]: Apolipoprotein A-V (APOA5) gene, APOA5 (gene 116519)
Kind of assay: LTEA_HepaRG_APOA5: Life Technologies and Expression Analysis (LTEA) Assay for Apolipoprotein A-V (APOA5) gene using HepaRG (AID 2283474). The method, boiled down: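 Differentiated HepaRG cells in serum-free induction medium, exposed 48 h in duplicate to eight half-log concentrations topping at 100 uM (0.5% DMSO). APOA5 mRNA by Fluidigm TaqMan qRT-PCR, normalized to ACTB, GAPDH and POLR2A; bidirectional fit versus DMSO.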

Read-out in assay [19]: Cytochrome P450 3A4 (Homo sapiens) (UniProt P08684)
In words: LTEA_HepaRG_CYP3A4: Life Technologies and Expression Analysis (LTEA) Assay for CYP3A4 using HepaRG (AID 2283487). The method, boiled down: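 Differentiated HepaRG cells, plated 48 h, then dosed 48 h in serum-free induction medium with 0.5% DMSO, 8 half-log concentrations up to 100 uM, duplicate. CYP3A4 mRNA by qRT-PCR, normalized to ACTB/GAPDH/POLR2A; bidirectional fit versus DMSO.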

Sequence of Cytochrome P450 2C19 (Homo sapiens) (P33261 whole entry, looked up): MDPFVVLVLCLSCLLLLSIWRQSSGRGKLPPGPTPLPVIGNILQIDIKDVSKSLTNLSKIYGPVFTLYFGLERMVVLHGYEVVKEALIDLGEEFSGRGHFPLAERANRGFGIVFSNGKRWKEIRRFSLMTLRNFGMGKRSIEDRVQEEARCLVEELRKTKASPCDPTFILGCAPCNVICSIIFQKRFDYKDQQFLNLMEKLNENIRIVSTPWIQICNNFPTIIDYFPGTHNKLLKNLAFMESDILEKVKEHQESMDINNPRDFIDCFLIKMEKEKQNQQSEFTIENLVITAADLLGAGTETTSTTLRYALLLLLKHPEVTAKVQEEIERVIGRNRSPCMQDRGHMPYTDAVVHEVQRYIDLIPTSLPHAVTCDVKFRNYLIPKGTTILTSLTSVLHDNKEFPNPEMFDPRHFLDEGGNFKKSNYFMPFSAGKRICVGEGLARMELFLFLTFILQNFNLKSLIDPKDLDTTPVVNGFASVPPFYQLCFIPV
Sequence of Caspase-3 (Homo sapiens) (P42574 whole entry, looked up): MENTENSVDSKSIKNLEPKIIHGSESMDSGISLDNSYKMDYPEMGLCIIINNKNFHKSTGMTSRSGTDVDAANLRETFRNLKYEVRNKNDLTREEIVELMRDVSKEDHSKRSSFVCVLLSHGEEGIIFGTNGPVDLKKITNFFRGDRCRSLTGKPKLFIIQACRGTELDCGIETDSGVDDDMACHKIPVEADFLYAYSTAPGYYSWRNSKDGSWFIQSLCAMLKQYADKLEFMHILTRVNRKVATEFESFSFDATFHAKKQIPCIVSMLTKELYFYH
Sequence of Apoptosis regulator Bcl-2 (Homo sapiens) (P10415 whole entry, looked up): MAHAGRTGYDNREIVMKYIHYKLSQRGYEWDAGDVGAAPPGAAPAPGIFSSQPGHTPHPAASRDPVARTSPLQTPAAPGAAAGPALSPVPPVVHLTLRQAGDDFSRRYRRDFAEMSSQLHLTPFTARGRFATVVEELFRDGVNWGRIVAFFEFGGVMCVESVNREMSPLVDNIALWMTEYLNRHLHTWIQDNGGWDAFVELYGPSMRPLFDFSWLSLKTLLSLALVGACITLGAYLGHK
Sequence of Cytochrome P450 3A4 (Homo sapiens) (P08684 whole entry, looked up): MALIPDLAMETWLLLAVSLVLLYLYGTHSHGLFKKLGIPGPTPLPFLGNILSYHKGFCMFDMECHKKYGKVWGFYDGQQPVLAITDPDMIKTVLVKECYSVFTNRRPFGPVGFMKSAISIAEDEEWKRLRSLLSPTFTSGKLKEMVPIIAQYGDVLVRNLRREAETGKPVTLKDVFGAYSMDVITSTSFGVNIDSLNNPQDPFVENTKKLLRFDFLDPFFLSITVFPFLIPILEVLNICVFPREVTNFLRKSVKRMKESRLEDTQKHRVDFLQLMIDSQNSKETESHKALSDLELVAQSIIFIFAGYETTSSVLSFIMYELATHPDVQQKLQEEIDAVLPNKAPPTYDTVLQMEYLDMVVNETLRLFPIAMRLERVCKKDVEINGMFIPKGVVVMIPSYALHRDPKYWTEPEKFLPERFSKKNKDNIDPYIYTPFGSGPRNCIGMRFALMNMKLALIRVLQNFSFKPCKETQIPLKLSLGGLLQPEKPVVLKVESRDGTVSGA

The AC50 is the midpoint of the concentration-response curve, whichever way the signal moves. As to `O=C(O)c1ccccc1-n1cc(C(=O)O)c(=O)c2cc(Nc3c(F)cc(F)cc3Cl)c(Cl)cc21`, the outcome in assay [1], in assay [2], in [3], in assay [4], in assay [6] and in assay [7] was inactive. Also, the compound was classed as inactive in [8], in assay [9], in [13], in [15], in [16] and in [17]. The AC50 is 0.01 µM (active) in assay [5]; 11.2 µM (active) in assay [10]; 5.7 µM (active) in assay [11]; 7.91 µM (active) in assay [12]; 25.5 µM (active) in [14].

Turning to `CCCC(=O)OCCC(C)C`, the compound was classed as inactive in [1], in assay [2], in [3], in assay [18], in assay [4] and in [5]. The compound was called inactive in [6], in assay [9], in assay [10], in assay [11], in [12] and in [13]. In addition, the outcome in [14], in [15], in [19], in assay [16] and in assay [17] was inactive. For the same compound, the AC50 in [8] is 50 µM (active).

On to `O=c1ccc2ccccc2o1`, for which the compound was called inactive in assay [1], in [2], in [3], in assay [4], in [5] and in assay [6]. Besides, the outcome in assay [7], in [8], in [9], in assay [11], in assay [12] and in assay [13] was inactive. Further, the outcome in [15], in assay [19], in assay [16] and in assay [17] was inactive. The values for the AC50 in [10] and in assay [14] were 40.3 µM (active) and 50 µM (active), respectively.
